According to PubChem BioAssay (EPA / NIEHS):
Where “and” joins values, the source holds several entries; their conditions need not be identical. Identical values can stand only once. Records with an inconclusive call do not appear. Calls of active or inactive are those of the source. The calls were made as follows, unless noted: active = hit-call score of the fitted dose curve at least 0.9, where 1 is the maximum; inactive = score below 0.9.

Legend:
[1] = ATG_PBREM_CIS: Attagene CIS-FACTORIAL HepG2 Assay for human Phenobarbital-responsive Enhancer Module (PBREM) (AID 2282955); conditions: HepG2 PBREM cis-reporter, Attagene multiplexed transcription; actives raise or lower the signal
Summary of the method: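 Endogenous transcription factors in human liver HepG2 cells drive a PBREM cis-element reporter, whose transcript level after 24 h treatment is quantified by RT-PCR with capillary electrophoresis; activity fitted in both directions against DMSO.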

[2] = target: Paired box protein Pax-6 (Homo sapiens) (UniProt P26367); experiment: ATG_Pax6_CIS: Attagene CIS-FACTORIAL HepG2 Assay for human Paired Box 6 (PAX6) (AID 2282956); conditions: HepG2 CIS-FACTORIAL PAX6 reporter transcription, RNA readout; actives raise or lower the signal
Sequence of Paired box protein Pax-6 (Homo sapiens) (P26367 whole entry, looked up): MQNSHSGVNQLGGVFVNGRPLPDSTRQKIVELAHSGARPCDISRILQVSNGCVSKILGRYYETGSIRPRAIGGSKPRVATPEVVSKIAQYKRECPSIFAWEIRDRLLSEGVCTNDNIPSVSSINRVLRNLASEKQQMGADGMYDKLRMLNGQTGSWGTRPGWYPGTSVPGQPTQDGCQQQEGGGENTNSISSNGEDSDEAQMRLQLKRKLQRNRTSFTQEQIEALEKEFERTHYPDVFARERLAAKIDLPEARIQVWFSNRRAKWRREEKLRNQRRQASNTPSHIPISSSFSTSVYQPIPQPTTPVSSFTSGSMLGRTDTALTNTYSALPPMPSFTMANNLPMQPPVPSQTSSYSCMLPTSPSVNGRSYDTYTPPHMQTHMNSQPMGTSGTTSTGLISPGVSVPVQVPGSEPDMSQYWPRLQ
Summary of the method: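 Fluorescent RT-PCR products separated by capillary electrophoresis report PAX6-linked promoter mRNA in HepG2 cells 24 h post-dose. Curves fitted bidirectionally, DMSO as negative control.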

[3] = ATG_PXRE_CIS: Attagene CIS-FACTORIAL HepG2 Assay for human Pregnane X Receptor Element (PXRE) (AID 2282957); conditions: HepG2 Attagene CIS-FACTORIAL PXRE reporter, mRNA; actives raise or lower the signal
Summary of the method: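 Endogenous transcription factor activity in HepG2 was gauged through induction of reporter mRNA driven by a cis-regulating promoter element, sampled 24 h post-treatment. Activity was fitted in both directions against DMSO negative control.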

[4] = ATG_PPRE_CIS: Attagene CIS-FACTORIAL HepG2 Assay for human Peroxisome Proliferator-activated Response Element (PPRE) (AID 2282958); conditions: HepG2 PPRE cis-element reporter, Attagene transcription factor profiling; actives raise or lower the signal
Summary of the method: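 HepG2, transient MRTU transfection (cis promoter elements, endogenous TFs). 24 h dosing. RNA → oligo(dT) RT → PCR → 6-FAM primer extension → HpaI digest → CE. Bidirectional fit vs DMSO.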

[5] = ATG_RORE_CIS: Attagene CIS-FACTORIAL HepG2 Assay for human RAR-related Orphan Receptor Element (RORE) (AID 2282959); conditions: HepG2 Attagene cis-factorial RORE reporter, mRNA; actives raise or lower the signal
Summary of the method: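 Transient MRTU transfection of human HepG2 liver cells (FuGene 6); 24 h compound exposure; TriZol RNA, oligo(dT) RT, PCR, FAM labeling, HpaI cut, CE fragment analysis. DMSO = negative control/baseline.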

[6] = ATG_Sox_CIS: Attagene CIS-FACTORIAL HepG2 Assay for human SRY-box transcription factor (SOX) (AID 2282960); conditions: HepG2 Attagene cis-factorial SOX reporter, mRNA; actives raise or lower the signal
Summary of the method: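 Endogenous factor activity in human liver HepG2 cells carrying transfected cis-regulated reporter units. RNA taken 24 h post-dose, reverse-transcribed, PCR-amplified and sized by capillary electrophoresis. Gain or loss of signal fitted relative to DMSO.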

[7] = target: Transcription factor Sp1 (Homo sapiens) (UniProt P08047); experiment: ATG_Sp1_CIS: Attagene CIS-FACTORIAL HepG2 Assay for human Specificity Protein 1 (Sp1) (AID 2282961); conditions: HepG2 Sp1 cis-reporter transcription, actives raise or lower the signal
Sequence of Transcription factor Sp1 (Homo sapiens) (P08047 whole entry, looked up): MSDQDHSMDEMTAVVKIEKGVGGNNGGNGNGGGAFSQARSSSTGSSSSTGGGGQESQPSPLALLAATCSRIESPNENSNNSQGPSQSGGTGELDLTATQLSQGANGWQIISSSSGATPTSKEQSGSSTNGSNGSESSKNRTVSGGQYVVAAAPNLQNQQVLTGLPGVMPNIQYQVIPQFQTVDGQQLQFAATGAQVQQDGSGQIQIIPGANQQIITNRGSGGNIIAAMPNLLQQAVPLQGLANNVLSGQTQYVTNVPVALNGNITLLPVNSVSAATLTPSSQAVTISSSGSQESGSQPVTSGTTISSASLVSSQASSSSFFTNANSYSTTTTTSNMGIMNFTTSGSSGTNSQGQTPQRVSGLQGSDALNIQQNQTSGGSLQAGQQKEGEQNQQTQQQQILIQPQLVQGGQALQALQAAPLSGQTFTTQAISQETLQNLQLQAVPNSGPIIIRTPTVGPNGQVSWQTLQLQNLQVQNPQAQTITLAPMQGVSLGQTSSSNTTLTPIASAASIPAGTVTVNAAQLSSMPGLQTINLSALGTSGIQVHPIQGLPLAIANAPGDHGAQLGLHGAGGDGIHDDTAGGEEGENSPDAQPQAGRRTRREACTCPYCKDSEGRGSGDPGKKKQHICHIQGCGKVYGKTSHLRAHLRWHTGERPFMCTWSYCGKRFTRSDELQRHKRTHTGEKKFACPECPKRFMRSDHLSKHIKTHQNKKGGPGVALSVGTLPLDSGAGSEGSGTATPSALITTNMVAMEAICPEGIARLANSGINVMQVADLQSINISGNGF
Summary of the method: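 Transient MRTU-transfected HepG2, 24 h compound exposure. Total RNA → oligo(dT) RT → PCR of reporter → 6-FAM primer extension → HpaI digest → CE. Endpoint fitted both directions vs DMSO.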

[8] = ATG_SREBP_CIS: Attagene CIS-FACTORIAL HepG2 Assay for human Sterol Regulatory Element Binding (SREBP) (AID 2282962); conditions: HepG2 Attagene cis-factorial SREBP reporter, mRNA; actives raise or lower the signal
Summary of the method: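 Endogenous factor activity is measured in HepG2 through multiplexed reporter units under cis-element control. Following a 24 h incubation, reporter transcripts are reverse-transcribed, PCR-amplified and sized by capillary electrophoresis; activity is fitted in both directions relative to DMSO.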

[9] = target: Signal transducer and activator of transcription 3 (Homo sapiens) (UniProt P40763); experiment: ATG_STAT3_CIS: Attagene CIS-FACTORIAL HepG2 Assay for human Signal Transducer and Activator of Transcription 3 (STAT3) (AID 2282963); conditions: HepG2, Attagene cis-factorial STAT3 reporter transcription; actives raise or lower the signal
Sequence of Signal transducer and activator of transcription 3 (Homo sapiens) (P40763 whole entry, looked up, the tested form may be a part): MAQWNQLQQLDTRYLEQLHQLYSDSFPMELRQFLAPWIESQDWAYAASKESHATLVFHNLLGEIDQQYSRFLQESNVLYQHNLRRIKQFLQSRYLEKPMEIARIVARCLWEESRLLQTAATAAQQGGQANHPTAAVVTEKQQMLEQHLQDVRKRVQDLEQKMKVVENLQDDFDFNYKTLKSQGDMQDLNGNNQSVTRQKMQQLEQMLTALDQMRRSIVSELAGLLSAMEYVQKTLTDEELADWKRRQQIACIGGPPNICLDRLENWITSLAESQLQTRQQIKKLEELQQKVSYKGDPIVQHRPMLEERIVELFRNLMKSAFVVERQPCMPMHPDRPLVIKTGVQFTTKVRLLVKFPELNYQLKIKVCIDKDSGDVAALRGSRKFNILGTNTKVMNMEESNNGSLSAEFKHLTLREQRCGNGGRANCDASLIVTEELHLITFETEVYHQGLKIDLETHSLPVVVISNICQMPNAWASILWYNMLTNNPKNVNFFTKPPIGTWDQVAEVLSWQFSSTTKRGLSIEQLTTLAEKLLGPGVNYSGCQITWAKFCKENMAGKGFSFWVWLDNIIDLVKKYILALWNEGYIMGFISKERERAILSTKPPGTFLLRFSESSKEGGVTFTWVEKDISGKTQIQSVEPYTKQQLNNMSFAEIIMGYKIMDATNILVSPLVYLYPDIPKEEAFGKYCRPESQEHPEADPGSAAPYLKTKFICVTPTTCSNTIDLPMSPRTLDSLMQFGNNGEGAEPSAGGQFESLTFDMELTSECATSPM
Summary of the method: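 Fluorescence intensity of 6-FAM-labelled reporter fragments, separated by capillary electrophoresis after RT-PCR, gave the signal. Cells were HepG2 transfected with cis-element reporter units and treated 24 h; fitting was bidirectional relative to DMSO.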

[10] = ATG_TA_CIS: Attagene CIS-FACTORIAL HepG2 Assay for human TA Basal Promoter (AID 2282964); conditions: HepG2 Attagene CIS-factorial TA basal promoter reporter; actives raise or lower the signal
Summary of the method: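 Fluorescence from labelled RT-PCR reporter fragments, separated by capillary electrophoresis, gives the signal. Cells: HepG2 transiently carrying multiple reporter units, 24 h chemical dosing. Gain or loss relative to DMSO.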

[11] = ATG_TCF_b_cat_CIS: Attagene CIS-FACTORIAL HepG2 Assay for human T-Cell-Factor with beta-catenin (TCF/b-cat) (AID 2282965); conditions: HepG2 TCF/beta-catenin cis-reporter transcription, actives raise or lower the signal
Summary of the method: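 Cells of the HepG2 line carry transiently transfected reporter units whose promoters respond to endogenous factors. Twenty-four hours post-dosing, reporter mRNA induction is measured by fluorescent RT-PCR and capillary electrophoresis, with DMSO as baseline.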

[12] = ATG_TAL_CIS: Attagene CIS-FACTORIAL HepG2 Assay for human TAL Basal Promoter (AID 2282966); conditions: HepG2 Attagene cis-factorial TAL promoter reporter; actives raise or lower the signal;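 also: background control endpoint measuring basal TAL promoter reporter mRNA not a specific factor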
Summary of the method: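 Endogenous transcription-factor activity is sensed in HepG2 cells through transfected cis-promoter reporter constructs. After 24 h dosing, reporter transcripts are quantified by RT-PCR and capillary electrophoresis. Gain or loss of signal is fitted relative to DMSO.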

[13] = ATG_TGFb_CIS: Attagene CIS-FACTORIAL HepG2 Assay for human Transforming Growth Factor (TGF) (AID 2282967); conditions: HepG2 Attagene CIS TGFb reporter, mRNA transcription; actives raise or lower the signal
Summary of the method: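 Bidirectional fitting relative to DMSO gave the endpoint. Underlying data: reporter mRNA from HepG2 cells carrying transiently transfected cis-regulated reporter constructs, harvested 24 h after dosing and analyzed by RT-PCR and capillary electrophoresis.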

[14] = ATG_VDRE_CIS: Attagene CIS-FACTORIAL HepG2 Assay for human Vitamin D Receptor Element (VDRE) (AID 2282968); conditions: HepG2 VDRE cis-reporter transcription, actives raise or lower the signal
Summary of the method: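 Compounds were applied for 24 h to HepG2 cells transfected with promoter-regulated reporter units. Total RNA was reverse-transcribed, and reporter amplicons were fluorescently labelled and sized by capillary electrophoresis.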

[15] = target: Nuclear receptor subfamily 1 group I member 3 (Homo sapiens) (UniProt Q14994); experiment: ATG_CAR_TRANS: Attagene TRANS-FACTORIAL HepG2 Assay for human Constitutive Androstane Receptor (CAR) (AID 2282969; active = hit-call score of the fitted dose curve at least 0.9, where 1 is the maximum;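 also: activators raise reporter mRNA above DMSO so AC50 marks induction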); conditions: HepG2 Attagene TRANS-FACTORIAL CAR reporter
Sequence of Nuclear receptor subfamily 1 group I member 3 (Homo sapiens) (Q14994 whole entry, looked up, the tested form may be a part): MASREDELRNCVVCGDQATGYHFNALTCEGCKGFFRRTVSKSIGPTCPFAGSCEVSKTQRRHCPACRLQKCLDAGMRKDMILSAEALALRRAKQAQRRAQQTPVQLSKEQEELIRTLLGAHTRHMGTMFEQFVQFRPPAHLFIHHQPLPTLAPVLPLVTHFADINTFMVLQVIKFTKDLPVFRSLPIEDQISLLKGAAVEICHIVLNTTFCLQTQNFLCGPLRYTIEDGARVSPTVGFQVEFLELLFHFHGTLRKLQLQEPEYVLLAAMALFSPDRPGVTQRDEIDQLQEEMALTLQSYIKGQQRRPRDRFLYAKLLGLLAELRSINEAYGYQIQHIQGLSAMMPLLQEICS
Summary of the method: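 Transiently transfected HepG2, multiplex TRANS reporters (CAR-Gal4 chimera driving GAL4-UAS reporter). 24 h dosing. Readout: reporter transcript by RT-PCR + capillary electrophoresis, fluorescence intensity; positive direction vs DMSO.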

[16] = target: Estrogen receptor (Homo sapiens) (UniProt P03372); experiment: ATG_ERa_TRANS: Attagene TRANS-FACTORIAL HepG2 Assay for human Estrogen Receptor alpha (ERa) (AID 2282970; active = hit-call score of the fitted dose curve at least 0.9, where 1 is the maximum); conditions: HepG2 Attagene TRANS ERa GAL4 reporter, mRNA
Sequence of Estrogen receptor (Homo sapiens) (P03372 whole entry, looked up, the tested form may be a part): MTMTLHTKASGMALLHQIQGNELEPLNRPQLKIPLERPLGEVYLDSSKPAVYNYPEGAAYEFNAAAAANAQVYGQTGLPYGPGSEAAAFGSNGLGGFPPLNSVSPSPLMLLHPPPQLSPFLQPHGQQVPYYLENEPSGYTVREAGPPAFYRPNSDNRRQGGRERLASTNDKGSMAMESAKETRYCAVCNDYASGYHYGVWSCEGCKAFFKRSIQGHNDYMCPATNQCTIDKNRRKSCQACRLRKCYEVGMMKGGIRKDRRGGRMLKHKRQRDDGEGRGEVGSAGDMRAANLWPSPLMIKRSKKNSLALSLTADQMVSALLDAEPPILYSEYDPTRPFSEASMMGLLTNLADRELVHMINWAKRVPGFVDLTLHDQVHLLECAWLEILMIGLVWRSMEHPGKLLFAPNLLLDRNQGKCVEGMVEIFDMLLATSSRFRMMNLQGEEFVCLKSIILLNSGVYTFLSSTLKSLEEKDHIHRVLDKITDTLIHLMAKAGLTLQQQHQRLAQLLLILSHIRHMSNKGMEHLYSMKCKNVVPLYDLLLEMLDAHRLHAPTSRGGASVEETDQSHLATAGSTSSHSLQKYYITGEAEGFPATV
Summary of the method: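 Transfected HepG2 cells carrying GAL4-UAS-driven reporter units were dosed for 24 hours. Total RNA was reverse-transcribed, reporter sequences PCR-amplified, FAM-labelled, HpaI-digested and resolved by capillary electrophoresis. Increases over DMSO control defined activity.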

[17] = target: X-box-binding protein 1 (Homo sapiens) (UniProt P17861); experiment: ATG_Xbp1_CIS: Attagene CIS-FACTORIAL HepG2 Assay for human X-box Binding Protein 1 (XBP1) (AID 2282972); conditions: HepG2 XBP1 cis-element reporter, Attagene multiplex; actives raise or lower the signal
Sequence of X-box-binding protein 1 (Homo sapiens) (P17861 whole entry, looked up): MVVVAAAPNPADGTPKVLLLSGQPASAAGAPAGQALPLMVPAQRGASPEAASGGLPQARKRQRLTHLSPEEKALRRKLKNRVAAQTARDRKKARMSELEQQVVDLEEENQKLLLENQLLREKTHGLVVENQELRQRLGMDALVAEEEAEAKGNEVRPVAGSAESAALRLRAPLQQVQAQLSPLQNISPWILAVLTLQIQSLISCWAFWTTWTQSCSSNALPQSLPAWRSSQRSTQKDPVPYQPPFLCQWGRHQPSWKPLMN
Summary of the method: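 Multiplexed cis-reporter readout in transfected HepG2 liver cells. Exposure lasted 24 hours. Activity in either direction was fitted against DMSO as negative control and baseline.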

[18] = target: Steroid hormone receptor ERR1 (Homo sapiens) (UniProt P11474); experiment: ATG_ERRa_TRANS: Attagene TRANS-FACTORIAL HepG2 Assay for human Estrogen-Related Receptor alpha (ERRa) (AID 2282971; active = hit-call score of the fitted dose curve at least 0.9, where 1 is the maximum); conditions: HepG2 Attagene TRANS reporter, ERRa transactivation
Sequence of Steroid hormone receptor ERR1 (Homo sapiens) (P11474 whole entry, looked up, the tested form may be a part): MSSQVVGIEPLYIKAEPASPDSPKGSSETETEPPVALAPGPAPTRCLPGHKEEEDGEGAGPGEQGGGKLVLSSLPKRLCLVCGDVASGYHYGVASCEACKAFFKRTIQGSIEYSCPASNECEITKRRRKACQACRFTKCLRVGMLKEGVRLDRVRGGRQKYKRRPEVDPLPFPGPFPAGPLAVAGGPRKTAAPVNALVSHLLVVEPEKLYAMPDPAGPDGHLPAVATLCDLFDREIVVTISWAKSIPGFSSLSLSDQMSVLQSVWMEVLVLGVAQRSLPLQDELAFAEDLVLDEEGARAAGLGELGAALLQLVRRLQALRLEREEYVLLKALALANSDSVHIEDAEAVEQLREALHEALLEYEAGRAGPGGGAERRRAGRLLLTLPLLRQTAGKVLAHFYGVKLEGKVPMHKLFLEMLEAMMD
Summary of the method: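 HepG2 cells were transiently transfected with multiple GAL4-UAS reporter units, then dosed with compound for 24 h. Total RNA was reverse-transcribed, reporter cDNA PCR-amplified and fluorescently labelled, and fragments resolved by capillary electrophoresis; induction was compared with DMSO.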

[19] = ATG_M_19_TRANS: Attagene TRANS-FACTORIAL HepG2 Assay for M19 Transcription Factor (Internal Marker) (AID 2282974; active = hit-call score of the fitted dose curve at least 0.9, where 1 is the maximum); conditions: HepG2 Attagene TRANS-FACTORIAL M19 internal marker reporter
Summary of the method: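 Fluorescence of 6-FAM-labelled reporter cDNA fragments, separated by capillary electrophoresis, served as the readout. These derived from HepG2 cells carrying transfected GAL4-UAS reporter units after 24 h dosing, with DMSO as negative control.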

[20] = target: Androgen receptor (Homo sapiens) (UniProt P10275); experiment: ATG_AR_TRANS: Attagene TRANS-FACTORIAL HepG2 Assay for human Androgen Receptor (AR) (AID 2282973; active = hit-call score of the fitted dose curve at least 0.9, where 1 is the maximum); conditions: HepG2 Attagene TRANS-FACTORIAL AR reporter transcription
Sequence of Androgen receptor (Homo sapiens) (P10275 whole entry, looked up, the tested form may be a part): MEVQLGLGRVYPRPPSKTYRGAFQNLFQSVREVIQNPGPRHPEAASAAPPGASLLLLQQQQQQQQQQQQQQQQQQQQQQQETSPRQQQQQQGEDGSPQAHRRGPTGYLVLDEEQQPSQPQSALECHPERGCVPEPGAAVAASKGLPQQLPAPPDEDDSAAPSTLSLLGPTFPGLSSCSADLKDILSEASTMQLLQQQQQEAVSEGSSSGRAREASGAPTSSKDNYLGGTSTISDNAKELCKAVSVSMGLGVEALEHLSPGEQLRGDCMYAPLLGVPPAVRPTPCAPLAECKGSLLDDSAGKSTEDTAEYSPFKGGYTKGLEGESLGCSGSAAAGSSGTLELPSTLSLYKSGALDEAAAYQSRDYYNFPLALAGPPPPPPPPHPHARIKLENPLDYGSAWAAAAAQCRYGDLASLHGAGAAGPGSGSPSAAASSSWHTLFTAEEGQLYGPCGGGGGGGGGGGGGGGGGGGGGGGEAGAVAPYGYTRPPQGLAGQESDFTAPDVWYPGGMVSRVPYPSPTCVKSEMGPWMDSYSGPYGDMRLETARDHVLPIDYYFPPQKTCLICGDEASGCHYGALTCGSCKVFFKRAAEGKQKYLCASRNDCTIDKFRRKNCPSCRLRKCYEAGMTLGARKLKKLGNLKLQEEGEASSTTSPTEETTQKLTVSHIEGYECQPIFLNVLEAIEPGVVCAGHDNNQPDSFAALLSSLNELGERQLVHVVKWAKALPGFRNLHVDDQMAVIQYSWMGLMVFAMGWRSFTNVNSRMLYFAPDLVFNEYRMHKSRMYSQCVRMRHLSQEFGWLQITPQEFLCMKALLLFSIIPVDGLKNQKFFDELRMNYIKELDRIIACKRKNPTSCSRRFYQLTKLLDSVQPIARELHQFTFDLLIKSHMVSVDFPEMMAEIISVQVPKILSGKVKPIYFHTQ
Summary of the method: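 Transfected HepG2, 24 h treatment, chimeric NR-Gal4 driving GAL4-UAS reporters. mRNA induction by RT-PCR/capillary electrophoresis fluorescence; DMSO as negative control and baseline.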

Measured: AC50

c1nc[nH]n1
active: [3] 59.3 µM | [16] 24.8 µM
inactive: [1] | [2] | [4] | [5] | [6] | [7] | [8] | [9] | [10] | [11] | [12] | [13] | [14] | [15] | [17]

CCCCOCCOP(=O)(OCCOCCCC)OCCOCCCC
inactive: [1] | [2] | [4] | [5] | [6] | [7] | [8] | [9] | [10] | [11] | [12] | [13] | [14] | [15] | [16] | [17]
active: [3] 1.04 µM and 62.9 µM

O=S1(=O)OCC2C(CO1)C1(Cl)C(Cl)=C(Cl)C2(Cl)C1(Cl)Cl (stereo unspecified)
active: [2] 100 µM | [3] 1.58 µM | [7] 172 µM | [8] 100 µM | [11] 11.6 µM | [17] 167 µM
inactive: [1] | [4] | [5] | [6] | [9] | [10] | [12] | [13] | [15] | [16]

CSC(C)(C)C=NO
inactive: [1] | [2] | [3] | [4] | [5] | [7] | [8] | [9] | [10] | [11] | [12] | [13] | [14] | [15] | [17]

CCCCOCC1CO1 (stereo unspecified)
inactive: [1] | [2] | [3] | [4] | [5] | [7] | [8] | [9] | [10] | [11] | [12] | [13] | [14] | [15] | [18] | [17] | [19]

CCC1(c2ccccc2)C(=O)N=C(O)NC1=O (stereo unspecified)
active: [3] 100 µM
inactive: [1] | [2] | [4] | [5] | [6] | [7] | [8] | [9] | [10] | [11] | [12] | [13] | [14] | [17]

Nc1ccc(Cl)cc1
inactive: [1] | [2] | [3] | [4] | [5] | [6] | [7] | [8] | [9] | [10] | [11] | [13] | [16] | [17] | [19]

O=S(=O)(F)C(F)(F)C(F)(F)C(F)(F)C(F)(F)C(F)(F)C(F)(F)C(F)(F)C(F)(F)F
inactive: [1] | [2] | [3] | [4] | [5] | [6] | [7] | [8] | [9] | [10] | [11] | [13] | [14] | [15] | [16] | [18] | [17] | [20] | [19]
